# In the library only some 4% were active in any assay of this set; here they are far more common.
# esBAF inh – SWI/SNF esBAF complex inhibition; mouse ES cells, Bmi1-luciferase knock-in reporter, 24 h; 100% = twice the neutral-well signal; 350,000 compounds, 2% hits; reporter increase, % at 12.5 µM; in the data active = activation above about 40%;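 note: 0% = median of the plate's neutral control wells and 100% = double that signal; a rise in the Bmi1 reporter signal indicates esBAF inhibition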
# PAX8 inh HTS – PAX8 transcriptional activity inhibition | RMG-I TPO-luciferase reporter, SteadyGlo, 24 h | inhibition, % at 12.6 µM | 360,000 compounds, 1.2% hits;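 active = mean replicate inhibition at least 60% with every replicate also reaching 60%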;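 note: luciferase light reporting Pax8 driven TPO promoter activity; plate controls were median of neutral control wells for no effect and mitoxantrone controls for full effect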
# MITF TRPM1 HTS – increases MITF-driven TRPM1 promoter luciferase signal | SK-MEL-5 TRPM1-promoter luciferase, 24 h; % of positive control, neutral wells = 0 | activation, % at 12.5 µM | 300,000 compounds, 0.75% hits;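 active = mean activation of at least 80% with every replicate also reaching 80%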;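 note: 0% = neutral control wells and 100% = parthenolide positive control wells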
# EWS-Fli inh – EWS/Fli transcriptional activity inhibition; A673 NR0B1-luciferase reporter, viability-normalised; inhibition, % at 12.6 µM; 350,000 compounds, 0.67% hits; AID 651661;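 active = mean inhibition of at least 50% after viability correction, with every replicate also passing that limit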;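 note: firefly luciferase signal divided by Alamar Blue viability fluorescence both relative to DMSO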
# Wnt act – activates Wnt/beta-catenin signaling in a reporter cell assay; activator, plate reader; activation, % at 9.35 µM; 300,000 compounds, 1.2% hits; AID 743398; in the data active = activation above about 30%, passing the limit was not always enough;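 note: 0% = neutral control wells and 100% = positive control wells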
# MITF TRPM1 inh – reduces MITF-dependent TRPM1 promoter luciferase signal; 330,000 compounds, 0.83% hits; SK-MEL-5 TRPM1 promoter luciferase, 24 h; inhibition, % at 12.5 µM;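 active = mean inhibition across replicates of 60% or more, whatever share of single replicates reaches that level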
# * = called active by the depositor; · = not tested or not shown.
SMILES,esBAF inh,PAX8 inh HTS,MITF TRPM1 HTS,EWS-Fli inh,Wnt act,MITF TRPM1 inh
C[C@@H]1CN([C@H](C)CO)C(=O)Cc2cc(NS(C)(=O)=O)ccc2O[C@@H]1CN(C)C(=O)Nc1ccccc1,-0.4,-2.6,·,-2.4,·,·
CCCC(=O)NC(c1ccc(Cl)cc1Cl)c1ccc2cccnc2c1O (stereo not drawn),-32.2,80.2*,-66.7,37.9,-4.8,65.6*
Cc1ccc(C)c(OCc2cc(C(=O)N3C[C@@H](C)O[C@@H](C)C3)no2)c1,75.6*,-238.2,125.3*,-99.5,37.4*,-126.6
O=C(Nc1ccccc1)c1cc(-c2ccccc2Cl)no1,55.8*,·,56.3,·,26.5,-54.7
c1cncc(-c2nc(-c3cccs3)cs2)c1,22.5,·,22.1,·,0.4,-22.1
COc1cc(OC)cc(C(=O)O/N=C(\N)c2cccc(C)c2)c1,28.7,-119.8,52.1,-7.4,5.3,-46.3
O=C(COc1ccccc1Br)NC(=O)NC1CCCC1,39.3,-247.0,140.8*,-0.7,11.4,-133.8
O=C(Nc1ccc(N2CCOCC2)c(Cl)c1)c1cc2ccccc2o1,64.2*,·,46.2,·,·,-48.1
O=c1cc(-c2ccc(O)cc2)oc2c1ccc1ccccc12,6.6,-52.0,43.9,-16.1,1.0,-40.9
CCC(=O)N1CC2(CCN(Cc3ccc(Cl)cc3)CC2)c2c([nH]c3cc(OC)ccc23)[C@H]1CO,·,·,·,-6.7,·,·
O=C(c1ccccn1)N1C[C@@H]2[C@H](c3ccccc31)[C@@H](CO)N2C(=O)c1ccccn1,-1.9,-0.4,·,-5.1,·,·
S=C1NC(c2ccccc2)=NCN1c1ccccc1,57.7*,-115.4,·,·,41.6*,-34.8
C[C@H](CO)N1C[C@H](C)[C@@H](CN(C)C(=O)NC2CCCCC2)Oc2ncc(C#CCN(C)C)cc2C1=O,10.8,-24.6,·,-7.4,·,·
O=C(NC1CCC1)[C@H]1[C@H](CO)[C@H]2Cn3c(cccc3=O)[C@@H]1N2CC1CCCC1,·,·,·,0.2,·,·
COC(=O)C[C@@H]1C[C@@H]2c3cc(NC(=O)Nc4ccc(OC)cc4)ccc3O[C@@H]2[C@H](CO)O1,2.5,2.8,·,2.7,·,·
CCC(=O)Nc1cccc(-c2nc3ccccc3o2)c1,60.4*,-78.2,15.7,·,17.1,-13.0
O=C(C[C@@H]1C[C@H]2c3cc(NS(=O)(=O)c4ccc(F)cc4)ccc3O[C@H]2[C@H](CO)O1)NCc1cccc(F)c1,19.1,29.9,·,12.1,·,·
O=C(CSc1ccccn1)Nc1ccc(NC(=O)CSc2ccccn2)cc1,·,-0.5,-7.9,-23.3,·,10.2
COc1ccccc1C#Cc1ccc2c(c1)O[C@H](CN(C)Cc1ccncc1)[C@@H](C)CN([C@@H](C)CO)S2(=O)=O,-1.5,93.4*,·,14.0,·,·
CC(=O)Nc1ccc(S(=O)(=O)Nc2cccc(-c3nc4ccccc4o3)c2)cc1,-3.3,-1.9,·,·,·,8.8
C[C@@H]1CN([C@H](C)CO)S(=O)(=O)c2ccc(C#Cc3ccncc3)cc2O[C@H]1CN(C)C(=O)Nc1ccc2c(c1)OCO2,3.4,90.8*,·,19.3,·,·
CCCNC(=O)N1CC2(C1)[C@H](c1ccccc1)[C@H](CO)N2C(=O)C1CCCC1,·,·,·,7.4,·,·
O=C(C[C@@H]1CC[C@H]2[C@@H](COC[C@@H](O)CN2C(=O)c2cnccn2)O1)NCc1ccccc1,-3.1,1.7,·,8.4,·,·
Cc1cccc(NC(=S)N2N=CCC2c2ccccc2)c1 (stereo not drawn),48.8*,-66.4,48.4,·,6.1,-46.6
O=C(C1CC1)N1CC(=O)N2[C@H](C1)[C@H](c1ccc(C#Cc3cccc(F)c3)cc1)[C@@H]2CO,·,68.6*,·,2.2,·,·
CCN(CC)c1ccc2nc3ccc(N)cc3[n+](-c3ccccc3)c2c1,-81.6,·,-92.9,28.2,-17.9,93.4*
C[C@@H]1CN([C@H](C)CO)C(=O)c2cc(NS(=O)(=O)c3cn(C)cn3)ccc2O[C@@H](C)CCCCO[C@@H]1CN(C)S(=O)(=O)c1ccccc1,4.1,19.7,·,-3.6,·,·
C[C@H](CO)N1C[C@H](C)[C@H](CN(C)Cc2ccc(O)cc2)OCc2cn(nn2)CCCC1=O,-2.5,·,·,0.0,·,·
CCOc1ccc(C(=O)NC(=S)Nc2cccc(S(=O)(=O)NC3=NCCC3)c2)cc1,·,10.1,3.1,58.9*,-8.3,1.7
